About 83,000 compounds went through this panel and 20% of them were active in at least one assay; those are over-represented in the sample as a whole.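 Cells were grown in 96-well plates and exposed to the test compound at a single concentration for 48 hours; results are reported as percent growth, with values below 10 considered active.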 A number with no mark means an inactive call. Active and inactive are the calls of the source.
How the values were obtained:
Test in all cases: NCI-60 one-dose screen, 48 h (100 = growth as untreated, 0 = no growth, -100 = all killed)
Details in all cases: 10 µM unless noted
[1] = system: K-562 leukemia
[2] = system: MALME-3M melanoma
[3] = system: MDA-MB-231 breast
[4] = system: RXF 393 renal
[5] = system: SF-268 CNS
[6] = system: SF-295 CNS
[7] = system: SF-539 CNS
[8] = system: UACC-257 melanoma
[9] = system: M14 melanoma
[10] = system: HCT-15 colon
[11] = system: HT29 colon
[12] = system: SNB-75 CNS
[13] = system: SNB-19 CNS
[14] = system: U251 CNS
[15] = system: PC-3 prostate
[16] = system: UACC-62 melanoma
[17] = system: SK-MEL-28 melanoma
[18] = system: SK-MEL-2 melanoma
[19] = system: LOX IMVI melanoma
[20] = system: SK-MEL-5 melanoma

For `Cc1ccc(CNS(=O)(=O)/N=C2\NC(=O)NC2=C(Cl)Cl)cc1`, the growth [1] was 27.7%, the growth [2] was 94.7% and the growth [3] was 40.3%. The growth [4] was 96.9%, the growth [5] was 61.8% and the growth [6] was 4.1% (active). For the same molecule, the growth [7] was 1.74% (active), the growth [8] was 60.2% and the growth [9] was 87.2%. The growth [10] was 95.3%, the growth [11] was 15.7% and the growth [12] was -2.97% (active). The growth [13] was 46.9%, the growth [14] was 39.1% and the growth [15] was 38.9%. For the same molecule, the growth [16] was 77.3%, the growth [17] was 83.8% and the growth [18] was 28.8%.

`COc1ccc(C(=O)/C=C/c2ccc(Oc3nc(NCCO)nc(N4CCOCC4)n3)c(OC)c2)cc1` was tested, and the growth [1] was 6.9% (active), the growth [2] was 84.7% and the growth [3] was 85.3%. The growth [4] was 108%, the growth [5] was 85.5% and the growth [6] was 104%. The growth [7] was 82.5%, the growth [8] was 89.9% and the growth [9] was 86.8%. The growth [10] was 36.2%, the growth [11] was 35% and the growth [12] was 89.6%. For the same molecule, the growth [13] was 69.3%, the growth [14] was 43.1% and the growth [15] was 80%. For the same molecule, the growth [16] was 70.3%, the growth [17] was 97.3% and the growth [18] was 101%.

For `Clc1ccc2c(NCCCN3CCOCC3)c3oc4ccccc4c3nc2c1`, the growth [1] was 13.2%, the growth [2] was 40.6% and the growth [3] was 33.8%. It also gave a growth [4] of 29.1%, a growth [5] of 48.6% and a growth [6] of 31.3%. It also gave a growth [7] of 26.5%, a growth [8] of 87.4% and a growth [9] of 42.7%. For the same molecule, the growth [10] was 21.6%, the growth [11] was 25.6% and the growth [12] was 52.4%. For the same molecule, the growth [13] was 54.1%, the growth [14] was 34.5% and the growth [15] was 48.6%. The growth [16] was 66.6%, the growth [19] was 17.3% and the growth [17] was 70.6%. For the same molecule, the growth [18] was 81.3%.

For `COc1cc(-c2nc3ccc(-c4nnc(SCC(=O)Nc5ccc(C(=O)/C=C/c6ccc(Cl)cc6)cc5)o4)cc3[nH]2)cc(OC)c1OC`, the growth [1] was 83.8%, the growth [2] was 101% and the growth [3] was 91.6%. The growth [4] was 112%, the growth [5] was 99.2% and the growth [6] was 97.7%. For the same molecule, the growth [7] was 74.7%, the growth [8] was 112% and the growth [9] was 105%. For the same molecule, the growth [11] was 102%, the growth [12] was 85.3% and the growth [13] was 93.4%. It also gave a growth [14] of 77.6%, a growth [15] of 95.1% and a growth [20] of 91.4%. For the same molecule, the growth [16] was 84%, the growth [19] was -31.6% (active) and the growth [17] was 102%.

`NS(=O)(=O)c1cccc(Nc2nc(SCC(=O)c3ccc([N+](=O)[O-])cc3)nc3ccccc23)c1` gave a growth [1] of 19.7%, a growth [2] of 58.6% and a growth [3] of 55.6%. The growth [4] was 57%, the growth [5] was 54.5% and the growth [6] was 36.8%. The growth [7] was 52.2%, the growth [8] was 88.9% and the growth [9] was 38.5%. The growth [10] was 34.5%, the growth [11] was 71.2% and the growth [12] was 45.9%. For the same molecule, the growth [13] was 73.7%, the growth [14] was 52.2% and the growth [15] was 24.2%. For the same molecule, the growth [16] was -12.7% (active), the growth [17] was 60.3% and the growth [18] was 13.2%.

`CN1CCN(Cc2ccc(NC(=O)c3cncc(C#Cc4cnc5[nH]ncc5c4)c3)cc2C(F)(F)F)CC1` was tested, and the growth [1] was 3.87% (active), the growth [2] was -27.9% (active) and the growth [3] was -23.8% (active). The growth [4] was -2.95% (active), the growth [5] was 37.7% and the growth [6] was 35.4%. The growth [7] was 13%, the growth [8] was 40.5% and the growth [9] was 8.74% (active). For the same molecule, the growth [11] was 22.7%, the growth [12] was 64% and the growth [13] was 59.3%. The growth [14] was 31.3%, the growth [15] was 42.3% and the growth [20] was 43.4%. The growth [16] was 1.56% (active), the growth [19] was 2.34% (active) and the growth [17] was 1.4% (active). The growth [18] was -49.6% (active).

Molecule `N#Cc1nc(-c2ccccc2)oc1N1CC[C@@H](CO)C1` has a growth [1] of 96%, a growth [2] of 110% and a growth [3] of 99.1%. The growth [4] was 118%, the growth [5] was 105% and the growth [6] was 97.1%. The growth [7] was 102%, the growth [8] was 110% and the growth [9] was 103%. The growth [10] was 100%, the growth [11] was 107% and the growth [12] was 98.3%. The growth [13] was 94%, the growth [14] was 103% and the growth [15] was 92.2%. The growth [16] was 92.4%, the growth [17] was 101% and the growth [18] was 110%.

`COc1ccc(NC2=C(Cl)C(=O)C(C)=C(C)C2=O)cc1OC` showed a growth [1] of 60%, a growth [2] of 99.7% and a growth [3] of 44.9%. The growth [4] was 108%, the growth [5] was 93.5% and the growth [6] was 101%. It also gave a growth [7] of 94.7%, a growth [8] of 95.1% and a growth [9] of 95.7%. For the same molecule, the growth [10] was 96.1%, the growth [11] was 101% and the growth [12] was 126%. The growth [13] was 84.7%, the growth [14] was 77.7% and the growth [15] was 67.9%. It also gave a growth [16] of 81.2%, a growth [17] of 108% and a growth [18] of 83.7%.

`CCOc1ccc2nc(NC(=O)c3ccc(C(F)(F)F)cc3)sc2c1` showed a growth [1] of 108%, a growth [2] of 112% and a growth [3] of 106%. It also gave a growth [4] of 114%, a growth [5] of 106% and a growth [6] of 111%. The growth [7] was 105%, the growth [8] was 107% and the growth [9] was 107%. It also gave a growth [10] of 100%, a growth [11] of 97.9% and a growth [12] of 102%. The growth [13] was 101%, the growth [14] was 100% and the growth [15] was 108%. It also gave a growth [16] of 99.1%, a growth [17] of 105% and a growth [18] of 103%.

For `COc1cccc(NC2=CC(=O)C(C)=C(C)C2=O)c1`, the growth [1] was 12.5%, the growth [2] was 101% and the growth [3] was 41.4%. It also gave a growth [4] of 55.8%, a growth [5] of 74.5% and a growth [6] of 105%. It also gave a growth [7] of 21.7%, a growth [8] of 54.7% and a growth [9] of 97%. The growth [10] was 91.9%, the growth [11] was 98.3% and the growth [12] was 99.8%. It also gave a growth [13] of 97.7%, a growth [14] of 95.1% and a growth [15] of 36.3%. It also gave a growth [16] of 91.8%, a growth [17] of 96.5% and a growth [18] of 83.6%.

`CC1=C(C)C(=O)C(Nc2ccccc2)=C(Cl)C1=O` gave a growth [1] of 15.9%, a growth [2] of 108% and a growth [3] of 15.4%. It also gave a growth [4] of 96.8%, a growth [5] of 95.4% and a growth [6] of 102%. For the same molecule, the growth [7] was 95.4%, the growth [8] was 90.3% and the growth [9] was 95.9%. The growth [10] was 94.2%, the growth [11] was 99.1% and the growth [12] was 65.4%. For the same molecule, the growth [13] was 88.8%, the growth [14] was 84.3% and the growth [15] was 73.9%. The growth [16] was 90.3%, the growth [17] was 106% and the growth [18] was 85.5%.

Work on `CCOC(=O)c1sc(N)c(C(=O)OCC)c1C` yielded a growth [1] of 53.2%, a growth [2] of 74% and a growth [3] of 37.4%. For the same molecule, the growth [4] was 29.9%, the growth [5] was 42.7% and the growth [6] was 81.5%. The growth [7] was 38.1%, the growth [8] was 78.3% and the growth [9] was 78%. It also gave a growth [10] of 45.4%, a growth [11] of 43.4% and a growth [12] of 36%. The growth [13] was 71.7%, the growth [14] was 44.2% and the growth [15] was 54.4%. For the same molecule, the growth [16] was 57.7% and the growth [17] was 78.8%.

`N#Cc1c(-c2ccc(Cl)cc2)nc(SCc2ccc([N+](=O)[O-])cc2)nc1N1CCNCC1` was tested, and the growth [1] was -32.2% (active), the growth [2] was 48.4% and the growth [3] was -77.7% (active). The growth [4] was -4.17% (active), the growth [5] was 35.3% and the growth [6] was 78.9%. For the same molecule, the growth [7] was -23% (active), the growth [8] was 43.5% and the growth [9] was -81% (active). For the same molecule, the growth [10] was 1.91% (active), the growth [11] was -71.9% (active) and the growth [12] was 28.1%. The growth [13] was 51.8%, the growth [14] was -95.9% (active) and the growth [15] was -1.75% (active). For the same molecule, the growth [16] was 12.5%, the growth [17] was 8.08% (active) and the growth [18] was -2.3% (active).

`Cc1cc(C(=O)Nc2sc3c(c2C(N)=O)CCC(=O)C3)ccc1OCCN1CCCCC1` showed a growth [1] of 53.2%, a growth [2] of 102% and a growth [3] of 101%. For the same molecule, the growth [4] was 112%, the growth [5] was 99.4% and the growth [6] was 113%. It also gave a growth [7] of 94.2%, a growth [8] of 107% and a growth [9] of 108%. For the same molecule, the growth [10] was 83.3%, the growth [11] was 96.2% and the growth [12] was 95.2%. The growth [13] was 102%, the growth [14] was 96.8% and the growth [15] was 88.6%. The growth [16] was 100%, the growth [17] was 115% and the growth [18] was 106%.

With `COc1cc(-c2nc3ccc(-c4nnc(SCC(=O)Nc5ccc(C(C)=O)cc5)o4)cc3[nH]2)cc(OC)c1OC` the growth [1] was 108%, the growth [2] was 97.7% and the growth [3] was 96%. It also gave a growth [4] of 116%, a growth [5] of 111% and a growth [6] of 101%. For the same molecule, the growth [7] was 97.6%, the growth [8] was 105% and the growth [9] was 105%. For the same molecule, the growth [11] was 108%, the growth [12] was 96.6% and the growth [13] was 100%. The growth [14] was 103%, the growth [15] was 93.3% and the growth [20] was 102%. The growth [16] was 93.2%, the growth [19] was 108% and the growth [17] was 103%.

For `Nc1c(C(=O)Nc2ccc(Cl)cc2)sc2nc(-c3cnccn3)cc(-c3cccs3)c12`, the growth [1] was 40.5%, the growth [2] was 91.2% and the growth [3] was 72.9%. For the same molecule, the growth [4] was 61.5%, the growth [5] was 47.2% and the growth [6] was 59%. The growth [7] was 12.2%, the growth [8] was 81.5% and the growth [9] was 89.2%. The growth [10] was 62.5%, the growth [11] was -10.3% (active) and the growth [12] was 14.2%. It also gave a growth [13] of 49.1%, a growth [14] of 17.9% and a growth [15] of 54.3%. It also gave a growth [16] of 69.5%, a growth [17] of 64.8% and a growth [18] of 85.4%.

For `O=C(Nc1nc2ccc(O)cc2s1)c1cccc(C(F)(F)F)c1`, the growth [1] was 18.7%, the growth [2] was 81.6% and the growth [3] was 90.7%. The growth [4] was 103%, the growth [5] was 59.4% and the growth [6] was 69.9%. For the same molecule, the growth [7] was 72.5%, the growth [8] was 70.1% and the growth [9] was 50.1%. It also gave a growth [10] of 47.1%, a growth [11] of 102% and a growth [12] of 118%. It also gave a growth [13] of 95.4%, a growth [14] of 62.7% and a growth [15] of 58.2%. It also gave a growth [16] of 45.6%, a growth [17] of 82.2% and a growth [18] of 57.2%.

Source: PubChem BioAssay (NCI)
